Structures can show the parent of a compound that is named as a salt.

The test has as its system Saccharomyces cerevisiae BY4741 SeMeCo community. Kind of test: z-score of subpopulation abundance vs DMSO median, subpopulation auxotrophic for U; higher = larger share of this subpopulation than in DMSO controls. The conditions noted are these: 10 µM; 24 h; SM minimal medium; subpopulation (auxotrophy): U. On the procedure:
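Fluorescent four-plasmid SeMeCo (self-establishing metabolically cooperating S. cerevisiae BY4741 community; plasmids pH-mRuby2, pL-mWasabi, pU-eCFP, pM-TagRFP657) was grown 24 h in minimal SM medium with each Selleck FDA-approved drug at 10 µM in 384-well plates. Cells were fixed and imaged by high-content confocal microscopy. For each auxotrophic subpopulation (and the prototroph), a z-score gives the deviation from the DMSO vehicle-control population median.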
In the case of `COc1cccc(CCc2ccccc2OCC(CN(C)C)OC(=O)CCC(=O)O)c1` (stereo not given) [Sarpogrelate hydrochloride], the “z-score of subpopulation abundance” value is -0.21. In the case of `CCCN1C[C@H](C)[C@@H](O)[C@](C)(O)[C@@H](CC)OC(=O)[C@H](C)[C@@H](O[C@H]2C[C@@](C)(OC)[C@@H](O)[C@H](C)O2)[C@H](C)[C@@H](O[C@@H]2O[C@H](C)C[C@H](N(C)C)[C@H]2O)[C@](C)(O)C[C@H]1C` [Gamithromycin], the “z-score of subpopulation abundance” value is -0.04. Turning to `CC[C@@H]1C(=O)OC[C@@H]1Cc1cncn1C` [Pilocarpine HCl], the “z-score of subpopulation abundance” value is -0.55. The value for `CC(=O)OCC[N+](C)(C)C` [Acetylcholine iodide] was 0.13; that for `CCc1c2c(nc3ccc(OC(=O)N4CCC(N5CCCCC5)CC4)cc13)-c1cc3c(c(=O)n1C2)COC(=O)[C@]3(O)CC` [Irinotecan HCl Trihydrate] was -0.91; that for `CO[C@@H]1[C@@H](O[C@@H]2O[C@H](C)[C@@H](O[C@H]3C[C@@](C)(O)[C@@H](O)[C@H](C)O3)[C@H](N(C)C)[C@H]2O)[C@@H](CC=O)C[C@@H](C)[C@@H](O[C@H]2CC[C@H](N(C)C)[C@@H](C)O2)/C=C/C=C/C[C@@H](C)OC(=O)C[C@H]1OC(C)=O` [Acetylspiramycin (ASPM)] was -1.32. As for `Cc1ccsc1/C=C/C1=NCCCN1C` [Morantel tartrate], the “z-score of subpopulation abundance” value amounted to 0.23. The value for `CCCCCCCCN=c1ccn(CCCCCCCCCCn2ccc(=NCCCCCCCC)cc2)cc1` [Octenidine Dihydrochloride] was 2.6.

`C[C@H](NCc1ccc(OCc2cccc(F)c2)cc1)C(N)=O` [Safinamide]: the “z-score of subpopulation abundance” value stood at 1.46. On to `Cc1cccc(C)c1OCC(C)N` (stereo not given) [Mexiletine HCl], for which the “z-score of subpopulation abundance” value worked out at 0.62.

In the case of `COc1cc(N)c(Cl)cc1C(=O)NC1CCN(CCCOc2ccc(F)cc2)CC1OC` (stereo not given) [Cisapride], the “z-score of subpopulation abundance” value was -0.14. For the compound `NCCc1ccc(O)c(O)c1` [Dopamine HCl], the “z-score of subpopulation abundance” value is -0.48. For the compound `Cc1ccccc1C(OCCN(C)C)c1ccccc1` (stereo not given) [Orphenadrine Citrate], the “z-score of subpopulation abundance” value was determined as 0.9. Regarding `CC(c1cc2ccccc2s1)N(O)C(N)=O` (stereo not given) [Zileuton], the “z-score of subpopulation abundance” value is 0.31. For `C[C@@H](O)[C@H]1C(=O)N2C(C(=O)O)=C(SCCNC=N)C[C@H]12` [Imipenem], the “z-score of subpopulation abundance” value came out at 0.59. Consider `COc1c(N2C[C@@H]3CCCN[C@@H]3C2)c(F)cc2c(=O)c(C(=O)O)cn(C3CC3)c12` [Moxifloxacin HCl], for which the “z-score of subpopulation abundance” value is -0.98. Next, `C[C@@H](O)[C@H]1C(=O)N2C(C(=O)O)=C(S[C@@H]3CN[C@H](C(=O)Nc4cccc(C(=O)O)c4)C3)[C@H](C)[C@H]12` [Ertapenem sodium]: -0.15; `O=c1[nH]cnc2c1ncn2[C@@H]1O[C@H](CO)[C@@H](O)[C@H]1O` [Isoprinosine]: -0.71. Regarding `N=C(N)NS(=O)(=O)c1ccc(N)cc1` [Sulfaguanidine], the “z-score of subpopulation abundance” value is -0.5. Turning to `NC(=O)OCC(COC(N)=O)c1ccccc1` [Felbamate], the “z-score of subpopulation abundance” value is -0.1. Turning to `N#Cc1ccc2[nH]cc(CCCCN3CCN(c4ccc5oc(C(N)=O)cc5c4)CC3)c2c1` [Vilazodone], the “z-score of subpopulation abundance” value was -0.66.

With `O=C(O)c1cc(/N=N/c2ccc(O)c(C(=O)O)c2)ccc1O` [Olsalazine Sodium], the “z-score of subpopulation abundance” value is -0.08. The value for `CC(C[N+](C)(C)C)OC(N)=O` (stereo not given) [Bethanechol chloride] was 0.7; that for `CO[C@H]1C[C@@H]2CC[C@@H](C)[C@@](O)(O2)C(=O)C(=O)N2CCCC[C@H]2C(=O)O[C@H]([C@H](C)C[C@@H]2CC[C@H](n3cnnn3)[C@H](OC)C2)CC(=O)[C@H](C)/C=C(\C)[C@@H](O)[C@@H](OC)C(=O)[C@H](C)C[C@H](C)/C=C/C=C/C=C/1C` [Zotarolimus(ABT-578)] was 3.68. Regarding `CC(=O)[O-].[K+]` [Potassium acetate], the “z-score of subpopulation abundance” value is -0.46. On to `CO[C@H]1C[C@@H]2CC[C@@H](C)[C@@](O)(O2)C(=O)C(=O)N2CCCC[C@H]2C(=O)O[C@H]([C@H](C)C[C@@H]2CC[C@@H](OC(=O)C(C)(CO)CO)[C@H](OC)C2)CC(=O)[C@H](C)/C=C(\C)[C@@H](O)[C@@H](OC)C(=O)[C@H](C)C[C@H](C)/C=C/C=C/C=C/1C`, for which the “z-score of subpopulation abundance” value stood at 3.43. With `COC(=O)C1=C(C)NC(C)=C(C(=O)OCCN2CCN(C(c3ccccc3)c3ccccc3)CC2)C1c1cccc([N+](=O)[O-])c1` (stereo not given) [Manidipine 2HCl], the “z-score of subpopulation abundance” value is -1.31. In the case of `C1N2CN3CN1CN(C2)C3` [Methenamine], the “z-score of subpopulation abundance” value was 0.59.

With `CN(C)[C@@H]1C(=O)C(C(N)=O)=C(O)[C@@]2(O)C(=O)C3=C(O)c4c(O)ccc(Cl)c4[C@@H](O)[C@H]3C[C@@H]12` [Demeclocycline HCl], the “z-score of subpopulation abundance” value was found to be 0.03.

As to `CCC[C@@H]1C[C@@H](C(=O)N[C@@H]([C@H]2O[C@H](SC)[C@H](O)[C@@H](O)[C@H]2O)[C@@H](C)O)N(C)C1` [Lincomycin Hydrochloride Monohydrate], the “z-score of subpopulation abundance” value is 0.86. Consider `CN(Cc1ccc(C(C)(C)C)cc1)Cc1cccc2ccccc12` [Butenafine HCl], for which the “z-score of subpopulation abundance” value is -1.08. As for `CC(=O)O[C@H]1C[C@@H]2CC[C@@H]3[C@H](CC[C@@]4(C)[C@H]3C[C@H]([N+]3(C)CCCCC3)[C@@H]4OC(C)=O)[C@@]2(C)C[C@@H]1N1CCCCC1` [Vecuronium Bromide], the “z-score of subpopulation abundance” value was -0.48.

For the compound `C=CC(C)(O)CCC=C(C)C` (stereo not given) [Linalool], the “z-score of subpopulation abundance” value was found to be 1.02. Next, `O=C1c2cccc3c2[C@H](CCC3)CN1[C@@H]1CN2CCC1CC2` [Palonosetron HCl]: 0.17. Turning to `Cc1nc(=O)c2cc(CN(C)c3ccc(C(=O)N[C@@H](CCC(=O)O)C(=O)O)s3)ccc2[nH]1` [Raltitrexed], the “z-score of subpopulation abundance” value is -1.11. On to `Cc1ccc(O)c([C@H](CCN(C(C)C)C(C)C)c2ccccc2)c1` [Tolterodine tartrate], for which the “z-score of subpopulation abundance” value is -0.01. For `O=C(O)Cc1ccccc1Nc1c(Cl)cccc1Cl` [Diclofenac Sodium], the “z-score of subpopulation abundance” value was -0.91. Consider `CCCCCOc1ccc(-c2cc(-c3ccc(C(=O)N[C@H]4C[C@@H](O)[C@@H](O)NC(=O)[C@@H]5[C@@H](O)[C@@H](C)CN5C(=O)[C@H]([C@H](O)CC(N)=O)NC(=O)[C@H]([C@H](O)[C@@H](O)c5ccc(O)c(OS(=O)(=O)O)c5)NC(=O)[C@@H]5C[C@@H](O)CN5C(=O)[C@H]([C@@H](C)O)NC4=O)cc3)no2)cc1` [Micafungin Sodium], for which the “z-score of subpopulation abundance” value was -1.73. Regarding `OC(Cn1cncn1)(Cn1cncn1)c1ccc(F)cc1F` [Fluconazole], the “z-score of subpopulation abundance” value was -0.29. In the case of `NC[C@H]1O[C@H](O[C@H]2[C@H](O[C@@H]3O[C@H](CO)[C@@H](O)[C@H]3O)[C@@H](O)[C@H](N)C[C@@H]2N)[C@H](N)[C@@H](O)[C@@H]1O` [Ribostamycin Sulfate], the “z-score of subpopulation abundance” value turned out to be 0.39.

The values above are taken from the supplement of paper PMC8975748.
